# Laboratory results as given in PubChem BioAssay AID2685 (National Center for Advancing Translational Sciences (NCATS), 2010).
# Among all 320,000 compounds or so, about 2,100 (0.66%) were called active. About 53% were inconclusive and are not listed. The sample holds actives, similar compounds and a random draw of the others, so the mix is not that of the screen. The call rests on the fitted dose curve; in most records, active means well fitted inhibition curve with a large enough effect in the signal ratio, with a control signal flat (not every such curve was filed as active); inconclusive means small, poorly fitted or top-dose-only effect, or effect the other way, or a change in a side signal; inactive means flat fitted curve, though single readings scatter; the % refers to the signal ratio.
# Assay: qHTS Assay for Lipid Storage Modulators in Drosophila S3 Cells;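 on cell number change: cells counted by Cell Tracker Red CMTPX staining in the red channel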
# Settings: BODIPY lipid droplet fluorescence, 18-24 h, cells fed with added oleic acid; cell number change: measured here: cell count max response; series mostly up to 46.1 µM
# Text: NIH Molecular Libraries Probe Production Centers Network [MLPCN] NIH Chemical Genomics Center [NCGC] MLPCN Grant: 1 R03 MH085686-01 Assay Submitter (PI): Beller, Mathias; Max-Planck-Institut fur Biophysikalische Chemie NCGC Assay Overview: Storing lipids as a reservoir for energy or the anabolism of elementary metabolites is a common feature of probably all cells and is conserved from bacteria to humans. The universal cellular lipid storage organelle is the so-called lipid storage droplet (LD). Although ubiquitous, LDs share a simple structure composed of a hydrophobic core that harbors the storage lipids, which is shielded by a droplet-specific phospholipid monolayer to which proteins are attached. The current model of LD biogenesis involves an incorporation of the lipid core into the membrane leaflets of the endoplasmic reticulum (ER) followed by a subsequent budding-like maturation of a LD, which ultimately pinches off. Once released, LD volume can increase by localized lipogenesis or fusion of existing droplet. Storage lipids are re-mobilized enzymatically by lipase activity. Lipase regulation in the adipocyte is heavily studied and involves multiple components including catecholamine signaling, the LD-associated proteins Perilipin and comparative gene identification (CGI-58) and at least two lipases named hormone sensitive lipase (HSL) and adipocyte triglyceride lipase (ATGL). LD regulation outside of the adipocyte is poorly understood and only few components are known. However, there is an urgent need to learn more about ectopic fat depots as mislocalized storage of lipids, for example in the liver or muscle, is an eminent health problem associated with insulin resistance or the metabolic syndrome. We developed a laser-scanning cytometer assay to enable 1,536-well screening and combined the results of the small molecules screen with an RNAi database based on lipid storage.
# Triacsin C (Sigma-Aldrich T-4540), an inhibitor of long-chain fatty acyl CoA synthetase that blocks synthesis of triglycerides, was used as a positive control for lipid under-storage. A total of 23 nL of compound solution of different concentrations were transferred to the assay plates using a Kalypsys pin tool equipped with a 1,536-pin array containing 10-nL slotted pins (FP1S10, 0.457-mm diameter, 50.8 mm long; V&P Scientific). One microliter of oleic acid (400 uM) was added, and the plate was lidded with stainless steel rubber gasket lined lids containing pinholes. […] Fluorescence was detected by excitation of the fluorophores with a 488-nm laser on an Acumen Explorer (TTP Lab Tech). The total intensity in channel 2 (500-530 nm) reflected lipid droplet accumulation. Cells were detected using channel 3 (575-640 nm) with 5-um width and 100-um depth filters. The ratio of the number of objects in PMT channel 2 over the number of objects in PMT channel 3 was also calculated. Percent activity was computed relative to an internal control (100% inhibited lipid droplet deposition due to the presence of 20 uM Triacsin C), which was added to 32 wells/plate.
# Potency means the concentration at half of the fitted maximal effect.
Compound,Potency,cell number change
COc1ccc(CCNCc2c(OC)ccc3ccccc23)cc1OC,inactive,20.1%
CC(C)NC(=O)[C@]1(C)CCC[C@@]2(C)C3CC[C@@]4(C)C[C@]3(CCC21)CC4=O (some centres undefined),inactive,-16.5%
Cc1ccsc1C(=O)NCCc1nnc2ccccn12,inactive,18.3%
CC(C)OC(=O)n1c(=S)oc2ccccc21,inactive,-3.93%
Cc1ccc(C)c(NC(=O)CN(C)C(=O)Cc2ccccc2)c1,inactive,0.0719%
CC(C(=O)NC1CCS(=O)(=O)C1)N1C(=O)/C(=C/c2ccc(Cl)cc2)SC1=S (centres undefined),20.6 µM (active),-12.5%
COC(=O)c1ccc(NS(=O)(=O)c2c(C)[nH]c(C)c2C(=O)N2CCCC2)cc1,inactive,-16.1%
CCn1c(=O)cc(OCC(=O)Nc2ccccc2N2CCN(C)CC2)c2ccccc21,inactive,6.65%
CC(C)OP(=O)(OC(C)C)C(Nc1ccccc1)c1ccc2c(c1)OCO2 (centres undefined),inactive,-17%
O=C(N1CCN=C1SCc1cccnc1)C12CC3CC(CC(C3)C1)C2,inactive,
CCOC(=O)C1=C(C)NC2=C(C(=O)CCC2)C1c1cccs1 (centres undefined),inactive,25.2%
C=CCN(Cc1nc(-c2ccccc2)no1)C(=O)c1ccoc1C,inactive,33.5%
CC1CN(C/C(=N\O)C23CC4CC(CC(C4)C2)C3)CC(C)O1 (centres undefined),inactive,-15.5%
CCCN(c1ccccc1F)S(=O)(=O)c1cc(-c2cc(C)no2)ccc1OC,4.61 µM (active),-29.5%
Cn1c(=O)n(C)c2cc(CN3C(=O)OC(C)(C)C3(C)O)ccc21 (centres undefined),inactive,
C[n+]1ccccc1/C=C1\Sc2ccccc2N1CCO,inactive,-1.06%
COCCn1nnnc1SCC(=O)c1ccccc1,20.6 µM (active),2.95%
Cc1ccc(S(=O)(=O)c2c(O)c3ccc(C(=O)O)cc3[nH]c2=O)cc1,11.6 µM (active),-5.9%
CC(=O)Nc1ccc(-n2c(C)ccc2-c2ccccc2)cc1,inactive,12.4%
COc1ccc(-n2c(-c3cccc(C)c3[N+](=O)[O-])n[nH]c2=S)cc1,inactive,2.37%
Cc1ccc2nsnc2c1NC(=O)c1cccc([N+](=O)[O-])c1,inactive,3.04%
Cc1cc(C)c2c(N)c(C(=O)Nc3ccc(C)c(C)c3)sc2n1,inactive,-1.35%
NC(=O)C1CCN(c2ccnc3cc(Cl)ccc23)CC1,inactive,-7.1%
CC1CN(S(=O)(=O)c2cccc(-c3cn4cccnc4n3)c2)CC(C)O1 (centres undefined),inactive,-27.2%
CCC1CN(C(=O)N2CCC(C(=O)NCc3cc(OC)c(OC)c(OC)c3)CC2)c2ccccc2O1 (centres undefined),inactive,-18%
CC(=O)NC(c1ccc(C(C)C)cc1)c1ccc2cccnc2c1O (centres undefined),inactive,
